The whole screen tested about 290,000 compounds, of which about 2,600 (0.9%) were called active. The full list was thinned out, with actives kept by preference. Unmarked numbers belong to inactive results.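 Rule for the calls: active = inhibition above the mean of all tested compounds plus 3 SD, cutoff set per screening run (cut at about 7.5% in these data); inactive = the rest.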
Each molecule was assayed on VIM-2 metallo-beta-lactamase (Pseudomonas aeruginosa) (assay: VIM-2 metallo-beta-lactamase inhibitors, primary screen, biochemical, epi-absorbance readout, Pseudomonas aeruginosa enzyme (AID 1527;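 note: red hydrolysis product quenches plate fluorescence so inhibitors raise well fluorescence; 0% = enzyme with DMSO and 100% = DMSO without enzyme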)). Details: purified VIM-2, nitrocefin hydrolysis, epi-absorbance fluorescence; at 5.6 µM; hits give high values.
For Cc1ccccc1-c1n[nH]c(=S)n1/N=C/c1ccc(-c2ccccc2Br)o1, the inhibition was -6.24%.
With NC(=O)c1ccc(NC(=O)COC(=O)c2c3c(nc4ccccc24)/C(=C\c2ccc4c(c2)OCO4)CCC3)cc1 the inhibition was 20.7% (active).
For Cc1cc(=O)oc2c(C)c(OC(C)C(=O)NC3CCN(Cc4ccccc4)CC3)ccc12 (stereo unspecified), the inhibition was 2.37%.
For O=C1c2ccccc2C(=O)c2c1cccc2N1CCN(Cc2ccccc2)CC1, the inhibition was -2.44%.
COc1ccc(Br)cc1CN1CCN(C(=O)c2cccc(OC)c2OC)CC1 gave an inhibition of -0.04%.
COc1ccc(C)cc1S(=O)(=O)N(CC(=O)Nc1cccc([N+](=O)[O-])c1)c1ccc(C)cc1 was tested, and the inhibition was -0.96%.
With CCC(=C/c1sc2ccc3ccccc3c2[n+]1C)/C=C1\Sc2ccc3ccccc3c2N1C the inhibition was 18.2% (active).
C=CCc1ccc(OCCOc2cccc(/C=N/n3cnnc3)c2)c(OC)c1 was tested, and the inhibition was 0.81%.
COc1cc(-c2nnn(CC(=O)NCc3ccccc3)n2)cc(OC)c1OC was tested, and the inhibition was -0.9%.
O=C(NCC(=O)N1CCN(c2ccccc2F)CC1)c1cccs1 showed an inhibition of -3.61%.
Molecule N#Cc1ccc(/C=C2\CCn3c2nc2cc(C(=O)O)ccc2c3=O)cc1 has an inhibition of 3.37%.
COC(=O)c1ccc(NC(=O)CSc2nnc(C3CC3)n2C)cc1 was tested, and the inhibition was -2.19%.
COCCCNC(=S)NNC(=O)C(O)(c1ccccc1)c1ccccc1 showed an inhibition of 2.9%.
Cc1cccn2c(=O)c3cc(C(=O)NCCN4CCOCC4)c(=N)n(Cc4cccnc4)c3nc12 was tested, and the inhibition was 4.67%.
COc1ccc(C2=NS(=O)(=O)N(C)C(C(=O)N(C)Cc3ccccc3)=C2)cc1 was tested, and the inhibition was -0.5%.
Molecule COc1ccc(-c2cc(C(=O)N(C)Cc3ccc(OC)c(OC)c3OC)c3ccccc3n2)cc1OC has an inhibition of -3.53%.
With C=CCOc1cccc(C2NC(=O)c3ccccc3O2)c1 (stereo unspecified) the inhibition was -2.16%.
For Cc1cc(C)c2c(n1)nn1c(N3CCOCC3)cc(C)nc21, the inhibition was 16.1% (active).
Molecule CNC(=O)c1cc2c(ccc3ccccc32)oc1=N has an inhibition of 0.24%.
O=C(NCCN1CCN(Cc2ccccc2)CC1)c1cc2c(=O)[nH]c3ccccc3c2s1 was tested, and the inhibition was 7.06%.
With Cc1cccn2c(=O)c3cc(C(=O)NC4CCCCC4)sc3nc12 the inhibition was 8.99% (active).
COc1ccc(OCC(=O)NCCS(=O)(=O)N2CCN(c3ccc(F)cc3)CC2)cc1 showed an inhibition of -1.58%.
COc1ccc(CNc2cc(C)cc(C)c2)cc1OC showed an inhibition of -0.65%.
With COc1ccc(COC(=O)c2ccc(Cl)c(S(=O)(=O)N3CCOCC3)c2)cc1F the inhibition was -3.64%.
For CCN(CC)CCCNC(=O)c1cc(-c2cccc(Cl)c2)on1, the inhibition was -2.99%.
COc1ccc(/C=N/S(=O)(=O)c2ccccc2)cc1OC gave an inhibition of 2.08%.
Cc1ccc(Oc2nc3ccccc3n3c(C)nnc23)cc1 showed an inhibition of 0.26%.
Molecule CCOc1ccc(NC(=O)CN2CCN(CC(=O)Nc3ccc(OC)cc3)CC2)cc1 has an inhibition of 0.38%.
With O=C(COc1cc2oc(=O)c3c(c2cc1Cl)CCC3)NCCCN1CCOCC1 the inhibition was 27.2% (active).
In the case of Cc1cc2nc3c(=O)n(Cc4ccccc4)c(=O)[nH]c3nc2cc1N, the inhibition is reported as 13.2% (active).
Cc1cccc(N2C(=O)c3cccnc3C2=O)c1 gave an inhibition of -0.49%.
O=C(NCC(=O)N1CCN(c2ncc(C(F)(F)F)cc2Cl)CC1)c1ccc(Br)o1 was tested, and the inhibition was 0.82%.
Molecule Cc1cc(C)c2nc(-c3ccco3)cc(C(=O)O)c2c1 has an inhibition of -2.98%.
For CN1CCN(Cc2c(O)ccc3c2oc(=O)c2ccccc23)CC1, the inhibition was 12% (active).
CCOC(=O)[C@@H]1[C@H]2COc3cc(OC)ccc3[C@H]2N2C(=O)N(c3ccc(F)cc3)C(=O)[C@]12C gave an inhibition of -2.77%.
C=CCOc1cccc(C2C(C(=O)c3ccc(C)o3)=C(O)C(=O)N2CCCn2ccnc2)c1 (stereo unspecified) showed an inhibition of -2.31%.
With CN(CC(=O)NCc1ccncc1)S(=O)(=O)c1ccc(Br)cc1 the inhibition was -1.28%.
In the case of Clc1cc(-c2ccc(/C=N/n3cnnc3)o2)ccc1Br, the inhibition is reported as 14.1% (active).
For COc1ccccc1N1CCN(c2nc(C)cc(=O)[nH]2)CC1, the inhibition was -1.83%.
COc1cccc(NC(=O)C2CCCN(c3ncnc4c3nc3n4CCCCC3)C2)c1 (stereo unspecified) was tested, and the inhibition was -0.06%.
In the case of CNC(=O)c1ccsc1NC(=O)c1ccc(S(=O)(=O)N2CCc3ccccc32)cc1, the inhibition is reported as -1.27%.
Cc1cc(C)cc(N(CC(=O)NC2CCCC2)C(=O)CCC(=O)Nc2cc(C)on2)c1 was tested, and the inhibition was -2.81%.
Molecule O=C(NCCCN1CCOCC1)c1ccccc1NS(=O)(=O)c1ccc(F)cc1 has an inhibition of -1.71%.
In the case of COc1ccc(C(C(=O)NC2CCCCC2)N(C(=O)c2snc(C(N)=O)c2N)c2ccccc2OC)cc1 (stereo unspecified), the inhibition is reported as -3.87%.
CC(C)[C@H](NC(=O)N1CC(=O)Nc2ccccc21)C(=O)N[C@@H](Cc1c[nH]c2ccccc12)C(=O)O showed an inhibition of -2.42%.
O=C(N/N=C/c1cccnc1)c1ccc(NC(=O)c2ccc(F)cc2)cc1 was tested, and the inhibition was -0.77%.
For Cc1sc2ncn(CC(=O)NCCCC(=O)NCc3ccc(F)cc3)c(=O)c2c1C, the inhibition was 0.04%.
With Cc1[nH][nH]c(=O)c1N=Nc1ccccc1 the inhibition was -4.7%.
CN1CCN(CCCNC(=O)c2cc3c(=O)oc4ccccc4c3s2)CC1 was tested, and the inhibition was 7.83% (active).
Cc1cc(-c2ccc(/C=N/n3cnnc3)o2)c([N+](=O)[O-])cc1C was tested, and the inhibition was 41.5% (active).
Molecule O=C1N=C(N2CCc3ccccc3C2)S/C1=C\c1ccc(O)cc1 has an inhibition of 0.39%.
Cc1cc(S(=O)(=O)NCc2ccccn2)c(Cl)cc1Cl gave an inhibition of -1.51%.
Nc1nc(SCc2cccc(Br)c2)n[nH]1 was tested, and the inhibition was -2.53%.
Work on O=C(Cc1cccs1)Nc1nnc(SCc2ccc(F)cc2)s1 yielded an inhibition of 0.7%.
Work on COc1ccc(/C=C2\CCCC3C2=NN(C(=O)c2scnc2C)C3c2ccc(OC)cc2)cc1 (stereo unspecified) yielded an inhibition of -4.89%.
O=c1[nH]c(-c2ccccc2)c(-c2ccccc2)[nH]1 was tested, and the inhibition was 13.9% (active).
CC(NS(=O)(=O)c1ccccc1)c1n[nH]c(=S)n1-c1ccccc1 (stereo unspecified) was tested, and the inhibition was 14.9% (active).
c1ccc(-c2cc(-c3nnc4sc(-c5ccccn5)nn34)[nH]n2)cc1 gave an inhibition of 6.5%.
For O=C(Nc1ccc2c(c1)OCCO2)c1cnccn1, the inhibition was -1.18%.
In the case of Cc1cc(NCc2ccco2)n2c(nc3ccccc32)c1C#N, the inhibition is reported as 23.1% (active).
O=C(Nc1nc2ccccc2s1)c1ccc2c(c1)OCO2 showed an inhibition of -3.05%.

— PubChem BioAssay AID1527 (The Scripps Research Institute Molecular Screening Center, 2009)
